The full list was thinned out, with hits kept by preference.
a7 integrin act = qHTS for Activators of Integrin-Mediated Alleviation for Muscular Dystrophy | alpha7betagal myoblasts, beta-gal FDG fluorescence, 48 h | Potency, µM (highest dose often 38.3 µM), usual class: activators | 0.064% of 350,000 active; note: nearly all actives have a fitted effect of over 60% in size
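alpha7betagal+/- myoblasts (passage 13, 250/well) treated 48 h at 37C with compounds at 1:260 dilution of DMSO stock. Lysed, then beta-galactosidase activity read as FDG fluorescence (ex 480/em 540) after 30 min, with pre-read for autofluorescence.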
p53 reactivation = qHTS assay for re-activators of p53 using a Luc reporter | H1299 p53-A138V BP100-luciferase reporter, luminescence, 24 h | Potency, µM (doses to about 92.2 µM), usual class: activators | 0.063% of 320,000 active; note: nearly all actives have a fitted effect of over 45% in size
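H1299 (p53-null), stable ts p53-A138V + BP100-Luc; 1000 cells/well, Opti-MEM/10% FBS; cpd 4 pt, 1:5; 24 h, 37 deg C, 5% CO2; detection reagent 10 min RT; luminescence.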
USP2a inh = qHTS Assay for Inhibitors of Ubiquitin-specific Protease USP2a Using CHOP2 as the Reporter | Ubiquitin carboxyl-terminal hydrolase 2 (Homo sapiens), O75604 | USP2 core, Ub-CHOP2 coupled fluorogenic reporter, 485/531 | Potency, µM (titrated, usually from 38.3 µM), actives largely listed as inhibitors | 0.01% of 330,000 active | AID 463254, 2010
Target sequence (O75604 whole entry, looked up): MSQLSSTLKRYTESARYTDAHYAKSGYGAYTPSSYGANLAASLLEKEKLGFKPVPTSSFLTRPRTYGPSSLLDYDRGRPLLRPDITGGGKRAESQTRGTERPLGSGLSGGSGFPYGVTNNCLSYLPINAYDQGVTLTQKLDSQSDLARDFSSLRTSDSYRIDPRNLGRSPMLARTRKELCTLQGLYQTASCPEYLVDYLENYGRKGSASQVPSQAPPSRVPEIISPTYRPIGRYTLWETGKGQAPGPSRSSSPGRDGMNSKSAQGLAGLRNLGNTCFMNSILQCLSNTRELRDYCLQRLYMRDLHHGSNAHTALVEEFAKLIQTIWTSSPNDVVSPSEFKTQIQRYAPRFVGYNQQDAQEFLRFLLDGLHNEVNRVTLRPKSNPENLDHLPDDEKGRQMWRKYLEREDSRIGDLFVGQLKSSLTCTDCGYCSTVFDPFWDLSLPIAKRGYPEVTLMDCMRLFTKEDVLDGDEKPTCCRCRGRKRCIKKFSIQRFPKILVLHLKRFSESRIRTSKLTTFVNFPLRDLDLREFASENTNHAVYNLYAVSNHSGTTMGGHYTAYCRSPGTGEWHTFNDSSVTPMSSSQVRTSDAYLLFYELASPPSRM
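Deubiquitinase activity read as fluorescence (485/531 nm) after Ub-CHOP2 cleavage activates the enterokinase reporter on its substrate; USP2 core 10nM, Ub-CHOP2 and substrate 25nM each, 30min compound preincubation then 60min RT; data normalized to NEM, curves fitted.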
ClpP mod = qHTS Assay for Activators of ClpP; purified B. subtilis ClpP, FRET peptide cleavage, 20 min; Potency, µM (top dose mostly 57.5 µM); 1.9% of 340,000 active; AID 651965, 2013; active = well fitted falling curve with a large enough effect; inconclusive = small, poorly fitted or top-dose-only effect; inactive = no such curve, though single readings can be large or run the other way; note: the source files actives as falling curves though it sought activators and does not explain the sign; nearly all actives have a fitted effect of over 65% in size
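ClpP 10 microg/mL final, pH 8 Tris/KCl buffer with BSA, glycerol, Tween-20; compound pinned in; FRET-FV substrate; RT 20 min; Ex320/Em430; ΔFRET vs ADEP 5.8 microM, DMSO, no enzyme.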
Eya2 phos inh = qHTS Assay for Inhibitors of the Phosphatase Activity of Eya2; Protein phosphatase EYA2 (Homo sapiens), O00167; 0.006% of 330,000 active; Potency, µM (doses to about 76.9 µM), most hits filed as inhibitors; AID 488837, 2010; recombinant Eya2, OMFP fluorescence dephosphorylation (OMFP is methylfluorescein phosphate)
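Eya2 (0.2 uM) preincubated 10 min at ambient with compound, then OMFP substrate added at 50 uM; 10 min reaction in 50 mM HEPES pH 7.5, 50 mM NaCl, 5 uM MgCl2, 0.05% BSA, 1 mM DTT. Fluorescence read at Ex 485/Em 525 nm.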
MmCpn inh = Inhibitors of TCP-1 ring complex (TRiC) of Methanococcus maripaludis (MmCpn): qHTS | Chaperonin Mm-Cpn (Methanococcus maripaludis) | purified Mm-Cpn ATPase, ADP Transcreener TR-FRET | Potency, µM (titrated, usually from 76.9 µM), most hits filed as inhibitors | 0.031% of 330,000 active | AID 504842, 2011; note: nearly all actives have a fitted effect of over 80% in size
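Quantitative HTS used 25 nM Mm-CPN and 10 uM ATP in magnesium/KCl Tris buffer, pH 7.4, with 1 mM DTT. Hydrolysis ran 30 min at 37°C; ADP was read by HTRF.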
A number is an active result; - = inactive; ? = inconclusive; . = no result shown; [ ] = another dose, or the depositor's remark. Unless noted, calls come from the whole dose curve; as a rule, active = well fitted curve in the direction sought with a large enough effect; inconclusive = small, poorly fitted or top-dose-only effect, or another doubt; inactive = no such curve, though single readings can be large; an effect the other way counts as inactive or inconclusive.

SMILES	a7 integrin act	p53 reactivation	USP2a inh	ClpP mod	Eya2 phos inh	MmCpn inh
COC(=O)Cn1c(=NC(=O)c2sc3ccccc3c2Cl)sc2cc(S(N)(=O)=O)ccc21	-	-	-	14.1µM	-	-
COc1ccc(C2c3c(n(C)c4ccccc34)C(=O)N2CC(=O)Nc2ccc(Cl)cc2)cc1 (centres undefined)	.	.	.	17.8µM	.	.
COc1ccc(-c2nc(CS(=O)CC(=O)NCc3ccc(F)cc3)c(C)o2)cc1OC (centres undefined)	.	.	.	28.2µM	.	.
CC(C)Sc1nc2c(c(=O)[nH]c(=O)n2C)n1CCc1ccccc1	-	-	-	18µM	-[15.4 µM]	-
CCN(CC)CCCNC(=O)Cn1c(-c2cccs2)cc2cc(Cl)ccc21	.	.	.	28.2µM	.	.
CCCNC(=O)c1cn(CC)c2cc(N3CCN(C(=O)c4ccco4)CC3)c(F)cc2c1=O	-	-	-	-	-	-
O=C(Cc1ccccc1)NCC(=O)OCC(=O)c1ccc2ccccc2c1	.	.	.	28µM	.	.
Cc1ccsc1-c1nc(-c2ccccc2)c(-c2ccccc2)[nH]1	-	-	-	28µM	-	-
O=C(Cn1c(-c2cccs2)cc2cc(F)ccc21)N1CCN(c2cccc(Cl)c2)CC1	.	.	.	28.2µM	.	.
C#CCOCCOCCOCCNc1nc(N2CCN(C(=O)CCCCCCCCCCNC(=O)[C@H]([C@@H](C)CC)n3cc(CCCCCN)nn3)CC2)nc(N2CCN(C(=O)CCCCCCCCCCNC(=O)[C@@H]([C@H](C)O)n3cc(C)nn3)CC2)n1	-	-	10µM	-	28.2µM	-
O=C1NC2=C(CCc3ccccc32)C(c2ccc(Br)cc2)N1 (centres undefined)	-	-	-	28.2µM	-	-
COc1ccc(Nc2c(-c3ccco3)nc3ccc(C)cn23)cc1	-	-	-	-	-	-
CC1CC2(NC(=O)NC2=O)C(C)CN1C (centres undefined)	-	-	-	25.1µM	-	-
CCCN(CC1CC1)C(=O)CSc1nnc(-c2cc(-c3cccs3)nc3ccccc23)o1	-	-	-	25.1µM	-	-
CC1=C(c2ccc(C)c(C)c2)S(=O)(=O)N(Cc2ccc(C(=O)NCc3ccccc3F)cc2)C1=O	.	.	.	14µM	.	.
CCOC(=O)Nc1c(C(=O)OC)[nH]c2cc(OC)ccc12	-	-	-	?	-	-
O=C(CSc1nc(-c2ccccc2)[nH]c1-c1ccccc1)Nc1ccc2c(c1)OCO2	.	.	.	-	.	.
CCOc1ccc(C(=O)NCC(=O)OCc2c(F)cccc2Cl)cc1OCC	-	-	-	-	-	-
O=C(NCCCc1ccccc1)c1nn(-c2ccccc2F)nc1CO	.	.	.	-	.	.
Cc1ccc2nc(/C=C/c3ccc(N(C)C)cc3)ccc2c1	.	.	.	-	.	.
Cc1cc(NS(=O)(=O)c2ccc(NC(=O)C(C)Oc3ccc4c(C)cc(=O)oc4c3)cc2)no1 (centres undefined)	-	-	-	25µM	-	-
COc1cc(/C=C/C(=O)Nc2nnc(CC(C)C)s2)cc(OC)c1OC	-	-	-	35.5µM	-	-
COc1ccc2nc(SCC(=O)O)nc(C)c2c1	-	-	-	28.2µM	-	-
Nc1nc(=S)c2snnc2[nH]1	.	.	.	-	.	.
COc1ccc(OC)c2c(/C=C/c3c(C)[nH]c4ccccc34)ccnc12	.	.	.	-	.	.
SMILES	a7 integrin act	p53 reactivation	USP2a inh	ClpP mod	Eya2 phos inh	MmCpn inh
CCc1ccc(Sc2cc(C(=O)O)c3ccccc3n2)cc1	.	.	.	-	.	.
Cc1cc(-c2cc(-c3ccc(Cl)cc3)on2)nc(NCC2CC2)n1	-	-	-	14.1µM	-	-
CCOC(=O)CC(=O)CSc1nc(-c2ccc3c(c2)OCO3)cc(C(F)(F)F)c1C#N	-	-	-	20µM	-	-
COc1cc2ccccc2cc1C(=O)OCC(=O)c1c(N)n(C)c(=O)n(C)c1=O	-	-	-	32µM	-	-
CSc1ccc(/C=C/c2nc3ccccc3n2S(=O)(=O)c2ccc(Br)cc2)cc1	.	.	.	-	.	.
Cc1ccccc1NC(=O)N(O)C1(C#N)CCCCC1	-	.	.	31.6µM	.	.

Screens (PubChem BioAssay)
